Compound activity from PubChem BioAssay.
A selection: hits, their analogues and other compounds. The true share with any hit is near 0.18%.
UbGFP stabilizer: proteasome inhibitors stabilizing ubiquitin-GFP reporter | Ubiquitin-GFP reporter cells, proteasome inhibition, GFP fluorescence; response scale: untreated = 0%, 10 µM MG-132 = 100% | Potency, µM (titrated, usually from 45.9 µM), for inactives: at the top dose activation (GFP accumulation), most hits filed as activators | 67,000 tested, under 10 active; active means well fitted activation curve with a large enough effect, not every such curve was filed as active; inconclusive means small, poorly fitted or top-dose-only effect, or another doubt; inactive means no such curve, though single readings can be large or run the other way; further: potency means the concentration at half of the fitted maximal effect
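Proteasome block read as GFP accumulation: ubiquitin(G76V)-GFP U2OS cells exposed to compound (2.9 nM–46 uM) for 4 hr at 37 C. Normalization used untreated cells as 0% and 10 uM MG-132 as 100%; concentration-response curves fitted.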
Peg3 imprint: induces erasure of genomic imprints in mouse ES cells. mouse ES Peg3-LacZ reporter, beta-gal luminescence, 40 h. Potency, µM (highest dose often 60.7 µM), inactives show top-dose activity change, positive = activation, most hits filed as activators. 110,000 tested, 0.02% active; further: potency means the concentration at half of the fitted maximal effect
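Imprint erasure is scored as LacZ activity from the silenced maternal Peg3 allele in feeder-free female ES cells cultured 40 h with LIF. Luminescence is normalized to in-plate negative controls and fitted to the Hill equation.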
IkB sig inh: suppresses IkB signaling in ABC-DLBCL reporter cells | ABC-DLBCL IkBa-CBG/CBR dual luciferase ratio, 4 h; response scale: scaled: untreated 0%, proteasome inhibitor 100% | Potency, µM (top dose mostly 57.1 µM), without a hit: at the top dose IkBa stabilization activation | 110,000 tested, 0.04% active | AID 445; active means well fitted curve in the direction sought with a large enough effect in the signal ratio, not every such curve was filed as active; inconclusive means small, poorly fitted or top-dose-only effect, or a change in a side signal; the % refers to the signal ratio;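 further: potency means the concentration at half of the fitted maximal effect; the direction sought is a rising ratio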
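In this assay, an IκBα–CBG68 fusion accumulates when IKK-driven degradation is blocked; native CBR normalizes for cell number. OCI-Ly3 cells were treated 4 h with compound and doxycycline, then green and red light read after Chroma-Glo addition.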
USP2a inh: inhibitors of human ubiquitin-specific protease USP2a. Potency, µM (series often up to 38.3 µM), without a hit: top-dose activity change, negative = inhibition, hits mostly inhibitors. 60,000 tested, 0.1% active. O75604. AID 927. USP2a enzymatic assay, qHTS inhibition; further: potency means the concentration at half of the fitted maximal effect; nearly all actives have a fitted effect of over 60% in size
Target sequence (O75604 whole entry, looked up): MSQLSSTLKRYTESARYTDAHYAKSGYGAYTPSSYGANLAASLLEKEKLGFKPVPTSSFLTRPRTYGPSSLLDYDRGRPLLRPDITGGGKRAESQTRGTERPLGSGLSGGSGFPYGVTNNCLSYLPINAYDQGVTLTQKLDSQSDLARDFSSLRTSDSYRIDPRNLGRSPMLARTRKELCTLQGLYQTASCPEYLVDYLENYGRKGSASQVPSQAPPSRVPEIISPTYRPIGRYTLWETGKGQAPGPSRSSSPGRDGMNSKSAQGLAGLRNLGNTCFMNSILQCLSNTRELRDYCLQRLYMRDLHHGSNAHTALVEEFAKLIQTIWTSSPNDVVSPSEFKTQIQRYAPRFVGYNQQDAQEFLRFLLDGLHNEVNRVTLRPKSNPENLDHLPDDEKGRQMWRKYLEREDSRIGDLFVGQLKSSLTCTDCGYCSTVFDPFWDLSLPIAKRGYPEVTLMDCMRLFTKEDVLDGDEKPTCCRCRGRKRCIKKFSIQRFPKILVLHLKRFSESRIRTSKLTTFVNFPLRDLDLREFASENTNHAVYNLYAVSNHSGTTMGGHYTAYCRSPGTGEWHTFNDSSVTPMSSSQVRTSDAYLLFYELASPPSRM
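USP2 core (20nM final) preincubated 30 min RT with compound, then Ub-PLA2 20nM and NBD C6-HPC 20uM final added; buffer 20mM Tris-HCl pH 8.0, 2mM CaCl2. Fluorescence Ex 460/Em 535 read at 0 and 2.5 h; normalized to NEM.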
HBB splicing: hemoglobin beta splicing modulation. HBB splicing reporter cell assay, activation; EGFP reporter with mutant IVS2-654 intron; response scale: normalised to 500 nM splice-correcting PNA. Potency, µM (top dose mostly 46.1 µM), without a hit: at the top dose activation, hits mostly activators. 65,000 tested, 0.06% active. AID 925; further: potency means the concentration at half of the fitted maximal effect; 0% is about no effect
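Compounds were applied for 2 days to HeLa EGFP-654 cells, 500/well in Optimem with 2% FCS. The reporter's EGFP is disrupted by mis-splicing of beta-globin intron IVS2-654. Readout: summed well GFP fluorescence from 488 nm laser scanning; reference was 500 nM antisense […] 654 PNA.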
GFP derepression: epigenetic modulators derepressing GFP locus in mouse cells. AID 597. mouse C127i GFP locus derepression, cytometry, 30 h. Potency, µM (top dose mostly 46.1 µM), for the others: at the highest dose GFP derepression (activation). 68,000 tested, 0.09% active; further: % of control where 0% means no effect
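Derepression screen: silenced CMV-GFP reporter in murine C127i cells, 30 h compound incubation at 37 C, washed cells imaged by laser-scanning cytometer to enumerate GFP-expressing objects of 20 to 120 um.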
* hit, by the source's call; [ ] = dose if it differs, or a comment. Unless noted, the call rests on the fitted dose curve; in most records, active means well fitted curve in the direction sought with a large enough effect; inconclusive means small, poorly fitted or top-dose-only effect, or another doubt; inactive means no such curve, though single readings can be large; an effect the other way counts as inactive or inconclusive.

How did Cc1n[nH]c(C)c1N1C(=O)c2cccc3c(N4CCCCCC4)ccc(c23)C1=O do in these assays?
UbGFP stabilizer: -8.1%; Peg3 imprint: -12.7%; IkB sig inh: inconclusive; USP2a inh: -3.5%; HBB splicing: 15.8µM*; GFP derepression: 2.3%

Results for CCOc1ccc(-c2cc(CCCC(=O)Nc3cc(OC)ccc3OC)no2)cc1 ?
UbGFP stabilizer: 2.4%; Peg3 imprint: -8.5%; IkB sig inh: inconclusive; USP2a inh: 5.9%; HBB splicing: -1.2%; GFP derepression: -2.1%

How did CCN(CC)c1ccc2cc(-c3nc4ccccc4[nH]3)c(=O)oc2c1 do in these assays?
UbGFP stabilizer: 0.501µM*; Peg3 imprint: -59.4%; IkB sig inh: 0.1%; USP2a inh: 69.5%[7.66 µM]; HBB splicing: 0.794µM*; GFP derepression: 0.158µM*

Results for CCOC(=O)c1ccc(NCc2ccc3c(c2)OCO3)cc1 ?
UbGFP stabilizer: -10.7%; Peg3 imprint: -21.8%; IkB sig inh: 1.8%; USP2a inh: 12.6µM*; HBB splicing: 5.5%; GFP derepression: -3.9%

Results for O=c1[nH]n(-c2cccc3cccnc23)c(=O)c2ccccc12 ?
UbGFP stabilizer: 4.3%; Peg3 imprint: 24.4%; IkB sig inh: -2.3%; USP2a inh: -0.3%; HBB splicing: -0.4%; GFP derepression: -2.4%

Results for CCN(CC)c1ccc2cc(-c3nc4ccccc4n3C)c(=O)oc2c1 ?
UbGFP stabilizer: inconclusive; Peg3 imprint: -23.1%; IkB sig inh: 1.2%; USP2a inh: 8.3%[7.66 µM]; HBB splicing: inconclusive; GFP derepression: 10µM*

What do the screens show for `NC(N)=N[C@H](CCC(=O)O)C(=O)O`?
UbGFP stabilizer: 4.9%; IkB sig inh: -1.5%; USP2a inh: -2.2%; HBB splicing: 1.2%; GFP derepression: -0.1%

Results for Cc1ccc2c(c1)c1c(n2C)C(C(N)=O)CCC1 (stereo not given) ?
UbGFP stabilizer: 6.1%; Peg3 imprint: 1.2%; IkB sig inh: -1.1%; USP2a inh: 6.31µM*; HBB splicing: -1.8%; GFP derepression: 1.8%

What do the screens show for `Cc1ccc(C2CC(=O)Oc3cc4c(cc32)OCO4)cc1` (stereo not given)?
Peg3 imprint: 12.0%

How did O=C1C=CC2=C3c4cc(O)c(O)cc4CC3(O)COC2=C1O (stereo not given) do in these assays?
Peg3 imprint: -10.3%; USP2a inh: 10µM*

Results for Cc1nnc(Sc2nc(Sc3nnc(C)s3)nc(N3CCN(C)CC3)n2)s1 ?
UbGFP stabilizer: 4.9%; Peg3 imprint: -24.5%; IkB sig inh: 7.94µM*; USP2a inh: 1.0%; GFP derepression: 0.0%

Results for Cn1cnnc1SCC(=O)c1c[nH]c2ccccc12 ?
UbGFP stabilizer: -0.7%; Peg3 imprint: -67.7%; IkB sig inh: -0.6%; USP2a inh: 5.2%; HBB splicing: 0.3%[57.5 µM]; GFP derepression: -0.7%

Results for COc1cc2nc(SCc3ccc(Cl)cc3)n3nc(CCn4nc(C)cc4C)nc3c2cc1OC ?
Peg3 imprint: -5.7%[10.9 µM]; IkB sig inh: 1.1%

How did CCc1ccc(S(=O)(=O)Nc2ccc3c(c2)n(C)c(=O)c(=O)n3C)cc1 do in these assays?
Peg3 imprint: -13.1%[10.9 µM]; IkB sig inh: 0.1%

What do the screens show for `Nn1c(COc2ccccc2)nnc1SC(F)F`?
UbGFP stabilizer: 10.5%; Peg3 imprint: 3.98µM*; IkB sig inh: -1.0%; USP2a inh: -5.8%; HBB splicing: -0.8%; GFP derepression: 0.0%

What do the screens show for `COc1ccc(C(=O)Oc2c(CN3CCOCC3)cc(Cl)c3cccnc23)cc1`?
UbGFP stabilizer: 0.8%; Peg3 imprint: -31.2%; IkB sig inh: -2.1%; USP2a inh: 2.0%; HBB splicing: 3.2%; GFP derepression: 7.94µM*
